# The entries come from a sample that favours the strongest signals as a whole.
# Tests used:
# Test in all cases: glycan array binding signal (z-score within array); higher = stronger binding
# Conditions in all cases: glycan notation: IUPAC condensed, linker removed
# [1] = molecular target: Fuc(a1-2)Gal(b1-3)GlcNAc(b1-3)[Gal(b1-4)GlcNAc(b1-6)]Gal(b1-4)Glc
# Outline: (§1)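 Glycan array data came from 3228 arrays in the Consortium for Functional Glycomics database, and only arrays with an available protein sequence were kept. Glycan names were put into IUPAC-condensed notation, and columns mapping to the same glycan were averaged. The binding signal is a within-array Z-score, averaged across arrays of one protein sequence run at different concentrations or buffers and across linkers. A negative Z-score can be read as non-binding.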
# Fuc(a1-2)Gal(b1-4)GlcNAc = molecular target: Fuc(a1-2)Gal(b1-4)GlcNAc
# Outline: as §1
# [2] = molecular target: Fuc(a1-2)Gal(b1-4)GlcNAc(b1-3)[Fuc(a1-3)[Gal(b1-4)]GlcNAc(b1-6)]Gal(b1-4)Glc
# Outline: as §1
# [3] = molecular target: Fuc(a1-2)Gal(b1-4)GlcNAc(b1-6)GalNAc
# Outline: as §1
# [4] = molecular target: Fuc(a1-2)Gal6S(b1-3)GlcNAc
# Outline: as §1
# [5] = molecular target: Fuc(a1-2)[Gal(a1-3)]Gal(b1-3)GlcNAc(b1-2)Man(a1-3)[Fuc(a1-2)[Gal(a1-3)]Gal(b1-3)GlcNAc(b1-2)Man(a1-6)]Man(b1-4)GlcNAc(b1-4)GlcNAc
# Outline: as §1
# [6] = molecular target: Fuc(a1-2)[Gal(a1-3)]Gal(b1-3)GlcNAc(b1-6)GalNAc
# Outline: as §1
# [7] = molecular target: Fuc(a1-2)[Gal(a1-4)]Gal(b1-4)GlcNAc
# Outline: as §1
# [8] = molecular target: Fuc(a1-2)[GalNAc(a1-3)]Gal(b1-3)GlcNAc(b1-6)GalNAc
# Outline: as §1
# [9] = molecular target: Fuc(a1-2)[GalNAc(a1-3)]Gal(b1-4)GlcNAc(b1-2)Man(a1-3)[Fuc(a1-2)[GalNAc(a1-3)]Gal(b1-4)GlcNAc(b1-2)Man(a1-6)]Man(b1-4)GlcNAc(b1-4)[Fuc(a1-6)]GlcNAc
# Outline: as §1
# [10] = molecular target: Fuc(a1-2)[GalNAc(a1-3)]Gal(b1-4)GlcNAc(b1-6)GalNAc
# Outline: as §1
# [11] = molecular target: Fuc(a1-2)[GalNAc(a1-4)]Gal(b1-4)GlcNAc
# Outline: as §1
# [12] = molecular target: Fuc(a1-3)[Gal(b1-4)]GlcNAc(b1-2)Man(a1-3)[Fuc(a1-3)[Gal(b1-4)]GlcNAc(b1-2)Man(a1-6)]Man(b1-4)GlcNAc(b1-4)[Fuc(a1-6)]GlcNAc
# Outline: as §1
# [13] = molecular target: Fuc(a1-3)[Gal(b1-4)]GlcNAc(b1-3)Gal(b1-4)[Fuc(a1-3)]GlcNAc(b1-3)Gal(b1-4)[Fuc(a1-3)]GlcNAc
# Outline: as §1
# [14] = molecular target: Fuc(a1-3)[Gal3S(b1-4)]GlcNAc6S
# Outline: as §1
# [15] = molecular target: Gal(b1-3)[Fuc(a1-4)]GlcNAc(b1-3)Gal(b1-3)[Fuc(a1-4)]GlcNAc
# Outline: as §1
# [16] = molecular target: Gal(b1-3)[Fuc(a1-4)]GlcNAc(b1-6)GalNAc
# Outline: as §1
# Gal(b1-4)Glc = molecular target: Gal(b1-4)Glc
# Outline: as §1
# [17] = molecular target: Gal(b1-4)GlcNAc(b1-2)Man(a1-3)[Man(a1-6)]Man(b1-4)GlcNAc(b1-4)GlcNAc
# Outline: as §1
# [18] = molecular target: GalNAc(b1-3)Gal(a1-4)Gal(b1-4)GlcNAc(b1-3)Gal(b1-4)Glc
# Outline: as §1
# GalNAc(b1-3)GalNAc = molecular target: GalNAc(b1-3)GalNAc
# Outline: as §1
# [19] = molecular target: GlcA3S(b1-3)Gal(b1-4)GlcNAc(b1-2)Man
# Outline: as §1
# [20] = molecular target: GlcNAc(b1-3)Gal(b1-4)GlcNAc(b1-3)Gal(b1-4)GlcNAc(b1-3)Gal(b1-4)GlcNAc(b1-2)Man(a1-3)[GlcNAc(b1-3)Gal(b1-4)GlcNAc(b1-3)Gal(b1-4)GlcNAc(b1-3)Gal(b1-4)GlcNAc(b1-2)Man(a1-6)]Man(b1-4)GlcNAc(b1-4)GlcNAc
# Outline: as §1
# [21] = molecular target: GlcNAc(b1-3)Gal(b1-4)GlcNAc(b1-3)Gal(b1-4)GlcNAc(b1-3)Gal(b1-4)GlcNAc(b1-3)Gal(b1-4)GlcNAc(b1-2)[GlcNAc(b1-3)Gal(b1-4)GlcNAc(b1-3)Gal(b1-4)GlcNAc(b1-3)Gal(b1-4)GlcNAc(b1-3)Gal(b1-4)GlcNAc(b1-6)]Man(a1-6)[GlcNAc(b1-3)Gal(b1-4)GlcNAc(b1-3)Gal(b1-4)GlcNAc(b1-3)Gal(b1-4)GlcNAc(b1-3)Gal(b1-4)GlcNAc(b1-2)Man(a1-3)]Man(b1-4)GlcNAc(b1-4)[Fuc(a1-6)]GlcNAc
# Outline: as §1
# [22] = molecular target: Neu5Ac(a2-3)Gal(b1-3)GlcNAc(b1-2)Man(a1-3)[GlcNAc(b1-4)][Neu5Ac(a2-3)Gal(b1-3)GlcNAc(b1-2)Man(a1-6)]Man(b1-4)GlcNAc(b1-4)GlcNAc
# Outline: as §1
# [23] = molecular target: Neu5Ac(a2-3)Gal(b1-3)GlcNAc(b1-2)[Neu5Ac(a2-3)Gal(b1-3)GlcNAc(b1-4)]Man(a1-6)[Neu5Ac(a2-3)Gal(b1-3)GlcNAc(b1-2)Man(a1-3)]Man(b1-4)GlcNAc(b1-4)GlcNAc
# Outline: as §1
# [24] = molecular target: Neu5Ac(a2-3)Gal(b1-3)[Fuc(a1-4)]GlcNAc
# Outline: as §1
# [25] = molecular target: Neu5Ac(a2-3)Gal(b1-3)]Neu5Ac(a2-3)Gal(b1-4)]GlcNAc
# Outline: as §1
# [26] = molecular target: Neu5Ac(a2-3)Gal(b1-4)GlcNAc
# Outline: as §1
# [27] = molecular target: Neu5Ac(a2-3)Gal(b1-4)GlcNAc(b1-2)Man(a1-3)[Neu5Ac(a2-3)Gal(b1-4)GlcNAc(b1-2)Man(a1-6)]Man(b1-4)GlcNAc(b1-4)[Fuc(a1-6)]GlcNAc
# Outline: as §1
# [28] = molecular target: Neu5Ac(a2-3)Gal(b1-4)GlcNAc(b1-3)Gal(b1-4)GlcNAc(b1-3)Gal(b1-4)GlcNAc
# Outline: as §1
# [29] = molecular target: Neu5Ac(a2-3)Gal(b1-4)GlcNAc(b1-3)Gal(b1-4)GlcNAc(b1-3)GalNAc
# Outline: as §1
# [30] = molecular target: Neu5Ac(a2-3)Gal(b1-4)GlcNAc6S
# Outline: as §1
# [31] = molecular target: Neu5Ac(a2-3)Gal(b1-4)[Fuc(a1-3)]GlcNAc6S
# Outline: as §1
# [32] = molecular target: Neu5Ac(a2-3)Gal6S(b1-4)GlcNAc
# Outline: as §1
# [33] = molecular target: Neu5Ac(a2-3)Gal6S(b1-4)[Fuc(a1-3)]GlcNAc
# Outline: as §1
# Neu5Ac(a2-6)Gal(b1-4)Glc = molecular target: Neu5Ac(a2-6)Gal(b1-4)Glc
# Outline: as §1
# [34] = molecular target: Neu5Ac(a2-6)Gal(b1-4)GlcNAc(b1-3)[Neu5Ac(a2-6)Gal(b1-4)GlcNAc(b1-6)]GalNAc
# Outline: as §1
# Neu5Ac(a2-8)Neu5Ac = molecular target: Neu5Ac(a2-8)Neu5Ac
# Outline: as §1
# [35] = molecular target: Neu5Ac(a2-8)Neu5Ac(a2-3)Gal(b1-3)GalNAc(b1-4)[Neu5Ac(a2-3)]Gal(b1-4)Glc
# Outline: as §1
# [36] = molecular target: Neu5Gc(a2-3)Gal(b1-3)[Fuc(a1-4)]GlcNAc
# Outline: as §1
# [37] = molecular target: Neu5Gc(a2-3)Gal(b1-4)GlcNAc(b1-3)Gal(b1-4)GlcNAc(b1-2)Man(a1-3)[Neu5Gc(a2-3)Gal(b1-4)GlcNAc(b1-3)Gal(b1-4)GlcNAc(b1-2)Man(a1-6)]Man(b1-4)GlcNAc(b1-4)GlcNAc
# Outline: as §1
# Neu5Gc(a2-6)GalNAc = molecular target: Neu5Gc(a2-6)GalNAc
# Outline: as §1
# [38] = molecular target: Neu5Gc(a2-8)Neu5Ac(a2-3)Gal(b1-4)GlcNAc
# Outline: as §1
binder,measurement,setting,value
diCBM40 CPF071 (Clostridium perfringens) (protein) MAHHHHHHVGTGSNDDDDKSPDPMLSSLGEYKDINLESSNASNITYDLEKYKNLDEGTIVVRFNSKDSKIQSLLGISNSKTKNGYFNFYVTNSRVGFELRNQKNEGNTQNGTENLVHMYKDVALNDGDNTVALKIEKNKGYKLFLNGKMIKEVKDTNTKFLNNIENLDSAFIGKTNRYGQSNEYNFKGNIGFMNIYNEPLGDDYLLSKTGETKALNGSELGSGSGLSSLGEYKDINLESSNASNITYDLEKYKNLDEGTIVVRFNSKDSKIQSLLGISNSKTKNGYFNFYVTNSRVGFELRNQKNEGNTQNGTENLVHMYKDVALNDGDNTVALKIEKNKGYKLFLNGKMIKEVKDTNTKFLNNIENLDSAFIGKTNRYGQSNEYNFKGNIGFMNIYNEPLGDDYLLSKTGETK,glycan array binding signal (z-score),[1],-0.277
same,glycan array binding signal (z-score),Fuc(a1-2)Gal(b1-4)GlcNAc,-0.304
same,glycan array binding signal (z-score),[2],-0.238
same,glycan array binding signal (z-score),[3],-0.304
same,glycan array binding signal (z-score),[4],-0.33
same,glycan array binding signal (z-score),[5],-0.342
same,glycan array binding signal (z-score),[6],-0.307
same,glycan array binding signal (z-score),[7],-0.342
same,glycan array binding signal (z-score),[8],-0.287
same,glycan array binding signal (z-score),[9],-0.324
same,glycan array binding signal (z-score),[10],-0.321
same,glycan array binding signal (z-score),[11],-0.255
same,glycan array binding signal (z-score),[12],-0.084
same,glycan array binding signal (z-score),[13],-0.183
same,glycan array binding signal (z-score),[14],-0.332
same,glycan array binding signal (z-score),[15],-0.31
same,glycan array binding signal (z-score),[16],-0.151
same,glycan array binding signal (z-score),Gal(b1-4)Glc,-0.329
same,glycan array binding signal (z-score),[17],-0.257
same,glycan array binding signal (z-score),[18],-0.306
same,glycan array binding signal (z-score),GalNAc(b1-3)GalNAc,-0.314
same,glycan array binding signal (z-score),[19],-0.33
same,glycan array binding signal (z-score),[20],0.045
same,glycan array binding signal (z-score),[21],-0.23
same,glycan array binding signal (z-score),[22],-0.21
same,glycan array binding signal (z-score),[23],5.89
same,glycan array binding signal (z-score),[24],4.37
same,glycan array binding signal (z-score),[25],8.45
same,glycan array binding signal (z-score),[26],4.46
same,glycan array binding signal (z-score),[27],5.75
same,glycan array binding signal (z-score),[28],5.87
same,glycan array binding signal (z-score),[29],-0.157
same,glycan array binding signal (z-score),[30],7.8
same,glycan array binding signal (z-score),[31],5.95
same,glycan array binding signal (z-score),[32],7.24
same,glycan array binding signal (z-score),[33],4.71
same,glycan array binding signal (z-score),Neu5Ac(a2-6)Gal(b1-4)Glc,0.183
same,glycan array binding signal (z-score),[34],-0.197
same,glycan array binding signal (z-score),Neu5Ac(a2-8)Neu5Ac,-0.046
same,glycan array binding signal (z-score),[35],-0.2
same,glycan array binding signal (z-score),[36],0.647
same,glycan array binding signal (z-score),[37],6.28
same,glycan array binding signal (z-score),Neu5Gc(a2-6)GalNAc,-0.044
same,glycan array binding signal (z-score),[38],-0.252

# Reference: the supplement of paper PMC8728848
